Calls of active or inactive are those of the source.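 Rule for the calls: active = primary screen active and over 50% activation in each of two duplicate runs; inactive = the rest.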
Test system: transient receptor potential cation channel C4 beta (TRPC4), mouse
Assay: TRPC4 cation channel opening, second retest – cell-based, second round, Fluo4, HEK293 TRPC4beta/mu-opioid, 1 µM, confirmation (AID 2461)
Conditions: Fluo4 calcium fluorescence, at 1 µM

outcome, inactive:
COc1cccc(C2=NN(C(=O)c3ccco3)C(c3ccco3)C2)c1 (configuration not stated)
O=C(COC(=O)Cn1cnc2ccccc2c1=O)Nc1ccccc1Sc1ccc(Cl)cc1
NC(=O)c1nsc(C(=O)N(Cc2ccccc2Cl)C(C(=O)NCC2CCCO2)c2ccc(O)cc2)c1N (configuration not stated)
O=C(NC1CCCCC1)N1CCN(C(c2ccccc2)c2ccccc2)CC1
Cc1ccc(NC(=S)N(CCCN(C)C)Cc2cc3cc4c(cc3[nH]c2=O)OCO4)c(C)c1
CCCC[n+]1c2ccccc2cc2ccccc21
CC(C)(C)CC(C)(C)NCC(O)COc1ccc2c(c1)CCC2 (configuration not stated)
CCOc1ccc(Cl)cc1/C=N/O
O=C(C[n+]1cc(-c2ccc(Cl)c(Cl)c2)n2c1CCC2)N1c2ccccc2Sc2ccccc21
CC1CCc2c(sc3ncnc(SCC(=O)Nc4ccc(C(=O)O)cc4)c23)C1 (configuration not stated)
NS(=O)(=O)c1ccc(Nc2nc(-c3ccc(O)cc3O)cs2)cc1
CCCn1c(NC(=O)c2ccc(Cl)c(S(=O)(=O)N3CCCC3)c2)nc2ccccc21

— PubChem BioAssay
